HCV inhibitor: inhibitors of hepatitis C virus infection; Huh7.5.1 HCVcc-Cre infection, luciferase reporter, 44 h; Potency, µM (series often up to 41.8 µM), for the others: at the highest dose activity change, negative = inhibition, hits mostly inhibitors; actives 3.4% (n = 340,000); further: potency means the concentration at half of the fitted maximal effect; on the % scale 0 is the no-effect control and ±100 the full control effect
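Compounds are dispensed onto cells plated 4 h earlier at 1,000 per well, with HCVcc-Cre virus (about 0.5 moi) added next. Following 44 h of culture, luminescent signal is measured for 15 sec after 15 min with substrate at room temperature.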
Shiga inhibitor: Shiga toxin inhibition; actives 9.2% (n = 290,000); inhibition, % at 38.7 µM; Vero cells, Shiga toxin protein synthesis inhibition reporter; in the data active means inhibition mostly above about 28%, no sharp cut-off; inactive means mostly below about 43%; further: 0% is about no effect
Pf growth 96h: P. falciparum growth inhibition at 96 hours; P. falciparum luciferase reporter growth, 96 h; Potency, µM (highest dose often 28.7 µM), for inactives: at the highest dose activity change, negative = inhibition, hits mostly inhibitors; actives 6.9% (n = 320,000); AID 504834; further: potency means the concentration at half of the fitted maximal effect; on the % scale 0 is the no-effect control and ±100 the full control effect
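Parasite growth measured via integrated firefly luciferase reporter in P. falciparum. Infected erythrocytes at 2% hematocrit, 0.05% parasitemia final were treated 96 hours at 37 C under 5% CO2, and luminescence was read.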
Cycloheximide cs: affects cycloheximide protein synthesis inhibition readout, counter-screen | cell reporter, cycloheximide protein synthesis inhibition counterscreen | max response, % | actives 12% (n = 300,000); in the data active means max response mostly above about 13%, no sharp cut-off; inactive means mostly below about 14%; further: read at 38.3 µM for the half of the compounds with a filed dose; 0% is about no effect
HCMV inh: blocks human cytomegalovirus replication. AID 1259415. HFF cells, HCMV-luciferase reporter, 72 h; active compounds read low. actives 4.5% (n = 410,000). activity change, negative = inhibition, % at 57.5 µM; in the data active means activity change below about -60%; inconclusive means no clear call, values can overlap the other calls; inactive means above about -39%; further: on the % scale 0 is the no-effect control and ±100 the full control effect
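Two compound doses tested in HFFs infected with HCMV-luciferase, MOI 1 PFU/cell, 72 h at 37C. Lysate luminescence read with OneGlo; data normalized against buffer-only and 10uM Salinomycin inhibitor controls.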
Pf growth 48h: P. falciparum growth inhibition at 48 hours (one generation) | actives 5.9% (n = 310,000) | P. falciparum luciferase growth in erythrocytes, 48 h | AID 504832 | Potency, µM (series often up to 28.7 µM), without a hit: at the highest dose activity change, negative = inhibition, hits mostly inhibitors; further: potency means the concentration at half of the fitted maximal effect; on the % scale 0 is the no-effect control and ±100 the full control effect
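Read-out is firefly luciferase luminescence from an integrated reporter in P. falciparum, so falling signal marks reduced parasite growth. Infected erythrocytes were at 2% hematocrit and 0.1% parasitemia (final) in Albumax-supplemented RPMI 1640.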
Active calls of the source: *; ? = inconclusive; nt = no result shown; [ ] = remark or other dose. The list is not random: actives were taken first. Their share in the collection is about 21%. Unless noted, the call rests on the fitted dose curve; in most records, active means well fitted inhibition curve with a large enough effect; inconclusive means small, poorly fitted or top-dose-only effect, or another doubt; inactive means no such curve, though single readings can be large or run the other way.

SMILES	HCV inhibitor	Shiga inhibitor	Pf growth 96h	Cycloheximide cs	HCMV inh	Pf growth 48h
Cc1nc(SCC(=O)c2ccc(Cl)cc2)c([N+](=O)[O-])[nH]1	14%	-17	8%	-2	4	21%
Nc1ccc(N2CCCCCC2)cc1	nt	7	?	-2	nt	0.41µM*
O=C(O)c1ccc(CNCc2ccc(Cl)cc2Cl)cc1	-8%	4	nt	-1	22	-3%
COc1ccc(C(=O)Nc2nc3ccc4nc(C)sc4c3s2)cc1	?	-3	3%	-2	3	24%
O=C(/C=C/c1ccc(F)cc1)NC(Cc1c[nH]c2ccccc12)C(=O)O (centres undefined)	-9%	-12	35%	-5	13	-2%
C/C(=C\c1ccccc1)C(=O)NCc1ccco1	0%	66*	?	36*	-4	4%[5.75 µM]
CC(CC(=O)Nc1nc2ccccc2[nH]1)n1ccnc1 (centres undefined)	2%	-17	?	13	-16	38%
CCOC(=O)c1cc(S(=O)(=O)NCc2ccccc2)[nH]n1	nt	nt	nt	nt	11	nt
CCCCn1c(N)c(N(Cc2ccccc2OC)C(=O)CSCC(=O)Nc2cccc(C)c2)c(=O)[nH]c1=O	-9%	-9	?	-3	-4	-6%
CC(C)CC(=O)Nc1ccccc1N1CCCC1	1%	-12	-15%	-9	-78*	2%
N#Cc1ccc(C(=O)Nc2cc(C3CC3)nn2-c2ccccc2)cc1	?	nt	?	nt	-26	?
CC(=O)c1ccc(-c2ccc(C(=O)NCC3CCCO3)o2)cc1 (centres undefined)	?	nt	-29%	nt	25	-13%
CCOC(=O)c1c(C)[nH]c(C)c1C(=O)COC(=O)C1CC(=O)N(CCc2ccccc2)C1 (centres undefined)	-10%	nt	nt	nt	-15	nt
CCOc1ccc(OCC)c(S(=O)(=O)n2ccnc2C)c1	3%	-5	?	-2	-3	140%
O=C(CS(=O)(=O)Cc1ccccc1)N1CCc2ccccc21	-9%	15	0%	33*	21	32%
Cc1cccc(C)c1Nc1nnc(SCC(=O)NCc2ccco2)s1	5%	16	0.83µM*	1	18	?
COc1ccc(OCC(=O)Nc2ccccc2N2CCCCC2)cc1	?	-4	-22%	-3	6	?
CCN(CC)c1ccc2cc(C(=O)Nc3cccnc3N3CCOCC3)c(=O)oc2c1	nt	-11	?	-2	nt	33%
CCN1CCN(c2cc3c(cc2F)c(=O)c(S(=O)(=O)c2cc(C)cc(C)c2)cn3CC)CC1	nt	nt	nt	nt	-2	nt
CCOC(=O)N1CCN(C(=O)CSc2ccc3nnc(CCNC(=O)c4ccc(OC)cc4)n3n2)CC1	-5%	12	22%	-4	0	9%
CCOC(=O)C1=C(Nc2ccc(Br)cc2)C(=O)N(CC)C1	nt	nt	nt	nt	-12	nt
C/C=C(\C)C(=O)N[C@@H](c1ccccc1)[C@@H](O)C(=O)O[C@H]1C[C@@]2(O)[C@@H](OC(=O)c3ccccc3)C3[C@](C)(C(=O)[C@H](O)C(=C1C)C2(C)C)[C@@H](O)C[C@H]1OC[C@@]31OC(C)=O (some centres undefined)	?	-4	0.074µM*	-1	22	0.066µM*
O=C(CCCn1c(SCc2ccccc2F)nc2ccccc2c1=O)NCC1CCCO1 (centres undefined)	13%	-6	2%	-5	?	6.6µM*
O=C(Nc1ccccc1)c1sccc1Oc1ccc([N+](=O)[O-])cc1F	-28%	-6	-20%	14	7	?
NC(=O)NC(=O)Nc1ccccc1Cl	-6%	-4	10µM*	3	-1	30%
SMILES	HCV inhibitor	Shiga inhibitor	Pf growth 96h	Cycloheximide cs	HCMV inh	Pf growth 48h
O=C(CSc1nc2ccccc2c(=O)n1CC1CCCO1)NCC1CCCO1 (centres undefined)	13%	-26	5.2µM*	-3	8	-12%
COc1ccccc1-c1ccc(OCCCN2CCC(C(O)(c3ccccc3)c3ccccc3)CC2)cc1	nt	nt	nt	nt	-99*	nt
COc1ccc(C(=O)COC(=O)CCCC(=O)Nc2ccc(C(C)=O)cc2)cc1	nt	nt	nt	nt	75	nt
CCOC(=O)c1oc2cccc(O)c2c1CN1CCOCC1	-2%	-17	-23%	-2	11	2%
COC(=O)c1ccn(-c2nc(-c3ccc(Cl)cc3)cc(C(F)(F)F)n2)n1	nt	nt	nt	nt	-8	nt
CCCCn1c(N)c(N(CCC(C)C)C(=O)CSc2nc3ccccc3n2C)c(=O)[nH]c1=O	10µM*	nt	nt	nt	-18	nt

High-throughput results deposited in PubChem BioAssay by National Center for Advancing Translational Sciences (NCATS).
